Data as given in PubChem BioAssay AID493200 (National Center for Advancing Translational Sciences (NCATS), 2011).
Results filed as inconclusive are left out. Where a call stands in place of a potency, no number is given. The source made the active and inactive calls. The call rests on the fitted dose curve; in most records, active means well fitted activation curve with a large enough effect; inconclusive means small, poorly fitted or top-dose-only effect; inactive means no such curve, though single readings can be large or run the other way.

Test: qHTS Assay for Rab9 Promoter Activators: Initial hit validation from the primary screen
Conditions: Huh7 Rab9 promoter luciferase reporter, 24 h; series mostly up to 46.1 µM
Summary of the method: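 Luciferase signal, read 10 min after Amplite reagent, reports Rab9 promoter activation. Compounds in DMSO were applied for 24 h at 37C to Rab9-luciferase Huh7 cells, pre-incubated 2 h in reduced-serum medium with 10% FBS.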
Potency means the concentration at half of the fitted maximal effect.

Structure (SMILES) | Potency
CN(C)C(CNC(=O)CNC(=O)c1ccc2ccccc2c1)c1ccccc1 (stereo not drawn) | inactive
CCOc1ccc(S(=O)(=O)NCc2ccccc2)cc1C(N)=O | inactive
CCOC(=O)c1ccc(NC(=O)Oc2cc(C)c(Cl)cc2C(C)C)cc1 | inactive
O=C(NC1CCCC1)C(c1ccc(F)cc1)N(C(=O)c1csnn1)c1ccccc1 (stereo not drawn) | inactive
Nc1c(N(CCO)C(=O)/C=C/c2ccco2)c(=O)[nH]c(=O)n1Cc1ccccc1 | inactive
CC(C)C(NC(=O)c1ccc([N+](=O)[O-])cc1Cl)C(=O)N1CCCC1 (stereo not drawn) | inactive
CNC(=O)Cn1nc(C)c2ccccc2c1=O | inactive
Cc1nc(SCC(=O)NC(=O)NC(C)(C)C)nc(C)c1C | inactive
O=C(NNC(=O)C1COc2ccccc2O1)c1ccccc1O (stereo not drawn) | inactive
CCOC(=O)CSc1nc2cc(C)ccc2cc1C#N | 996 nM (active)
Nc1nc(SCCO)[nH]c(=O)c1NC(=O)c1ccco1 | inactive
CCCCn1c(Nc2ccc(OC)cc2)nc2ccccc21 | inactive
N#C/C(=N\Nc1ccc(Cl)cc1)C(=N)N1CCCCC1 | 223 nM (active)
COc1ccc(S(=O)(=O)NC(C(=O)NCCc2ccccn2)C(C)C)cc1 (stereo not drawn) | inactive
O=C(CSc1nnc(Cc2cc(=O)[nH]c(=O)[nH]2)n1-c1ccc(Cl)cc1)NC1CCCC1 | inactive
Cc1noc(/C=C/N(C)C)c1S(=O)(=O)N1CCCC(C(=O)N2CCCCC2)C1 (stereo not drawn) | inactive
Cc1ccc(C(=O)NCc2ccc3c(c2)OCO3)cc1C | 25000 nM (active)
CC1CCCN(S(=O)(=O)c2ccc(C(=O)Nc3nnc(-c4ccncc4)o3)cc2)C1 (stereo not drawn) | inactive
